Hits are enriched below; roughly 21% of the tested compounds scored in any of these assays.
HCV inh – inhibitors of hepatitis C virus infection | AID 651820 | hit rate 3.4% among 340,000 | Potency, µM (titrated, usually from 41.8 µM), without a hit: top-dose activity change, negative = inhibition, actives largely listed as inhibitors | Huh7.5.1 HCVcc-Cre infection, luciferase reporter, 44 h; note: potency is the fitted concentration of half-maximal effect; % is set by controls: 0 for no effect and ±100 for the full control effect
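HCVcc-Cre virus at an moi near 0.5 was added right after compound to cells cultured 4 h from seeding (1,000 cells/well). Luciferase activity was determined 44 h later, 15 min after substrate addition at RT.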
Shiga inhibitor – inhibitors of Shiga toxin in Vero cells | Vero cells, Shiga toxin protein synthesis inhibition reporter | inhibition, % at 38.7 µM | hit rate 9.2% among 290,000 | AID 2315; in the data active = inhibition mostly above about 28%, no sharp cut-off; inactive = mostly below about 43%; note: 0% is about no effect
Pf growth 96h – P. falciparum growth inhibition at 96 hour, primary screen for plastid delayed-death inhibitors; P. falciparum luciferase reporter growth, 96 h; Potency, µM (doses to about 28.7 µM), inactives show at the top dose activity change, negative = inhibition, actives largely listed as inhibitors; hit rate 6.9% among 320,000; AID 504834; note: potency is the fitted concentration of half-maximal effect; % is set by controls: 0 for no effect and ±100 for the full control effect
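Delayed-death screen, second-generation endpoint: infected erythrocytes, 2% hematocrit, 0.05% parasitemia final; 96 hours at 37 C, 5% CO2; luciferase detection reagent; luminescence decrease equals reduced growth.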
Cycloheximide cs – counter-screen for Shiga toxin inhibitors: cycloheximide protein synthesis inhibition. hit rate 12% among 300,000. max response, %. cell reporter, cycloheximide protein synthesis inhibition counterscreen; in the data active = max response mostly above about 13%, no sharp cut-off; inactive = mostly below about 14%; note: read at 38.3 µM for the half of the compounds with a filed dose; 0% is about no effect
Pf growth 48h – P. falciparum growth inhibition at 48 hours (one generation); P. falciparum luciferase growth in erythrocytes, 48 h; Potency, µM (top dose mostly 28.7 µM), for the others: at the top dose activity change, negative = inhibition, hits mostly inhibitors; hit rate 5.9% among 310,000; note: potency is the fitted concentration of half-maximal effect; % is set by controls: 0 for no effect and ±100 for the full control effect
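Here the parasites carry a stable luciferase gene and grow inside erythrocytes in Albumax-based RPMI medium with compound for one erythrocytic cycle. Activity is scored as loss of luminescent signal.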
AMA1 RON2 block – inhibitors of Plasmodium falciparum AMA1-RON2 interaction; Potency, µM (doses to about 58.2 µM), inactives show at the highest dose activity change, negative = inhibition, actives largely listed as inhibitors; AlphaScreen AMA1-biotinylated RON2 peptide binding; hit rate 0.2% among 360,000;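 note: potency is the fitted concentration of half-maximal effect; 0% = vehicle wells and -100% = peptide control; nearly all actives have a fitted effect of over 45% in size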
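AMA1 (3D7) with his tag at 25 nM final met compounds first, then biotinylated RON2 peptide at 25 nM; detection used donor plus acceptor beads, 10 µg/mL apiece, read by AlphaScreen after 30 min at room temperature.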
* marks the source's active call; other numbers are inactive results. Unless noted, calls come from the whole dose curve; as a rule, active = well fitted curve in the direction sought with a large enough effect; inconclusive = small, poorly fitted or top-dose-only effect, or another doubt; inactive = no such curve, though single readings can be large; an effect the other way counts as inactive or inconclusive.

For COc1cccc(NC(=O)Nc2ccc3nsnc3c2)c1 the results were HCV inh inconclusive, Shiga inhibitor 97*, Pf growth 96h -63%, Cycloheximide cs 31*, Pf growth 48h -12% and AMA1 RON2 block 3%.
`Cc1ccc(C(=O)NCC(=O)OC(C)C(=O)Nc2ccc(N3CCOCC3)cc2)s1` (configuration not stated) gave HCV inh 12%, Shiga inhibitor 17, Pf growth 96h 16%, Cycloheximide cs 21, Pf growth 48h 9% and AMA1 RON2 block 0%.
For COc1ccc(NC(C)=O)cc1S(=O)(=O)Nc1ccccc1C(=O)NCCc1ccccc1 the results were HCV inh 8%, Shiga inhibitor 89*, Pf growth 96h 100%, Cycloheximide cs 44*, Pf growth 48h 78% and AMA1 RON2 block 16%.
CCn1cc(C(=O)O)c(=O)c2cc(F)c(N3CCN(C(=S)Nc4ccccc4OC)CC3)cc21 was read as HCV inh 1%, Shiga inhibitor 3, Pf growth 96h -9%, Cycloheximide cs -2, Pf growth 48h inconclusive and AMA1 RON2 block 3%.
Screening OCC[C@H]1C[C@H](O)[C@@H](O)[C@@]2(OCCCc3ccccc32)O1 returned HCV inh 2%, Pf growth 96h 59%, Pf growth 48h inconclusive and AMA1 RON2 block -1%.
N#Cc1cc(C#N)c(N2CCN(c3cccc(Cl)n3)CC2)nc1N was read as HCV inh 11µM*, Shiga inhibitor 89*, Pf growth 96h 1.7µM*, Cycloheximide cs 67*, Pf growth 48h 3.7µM* and AMA1 RON2 block 37%.
CCc1nc2ccc(C(=O)NCCCn3ccnc3)cn2c1N(C)CCCc1ccccc1 was read as AMA1 RON2 block 6%.
CCc1ccc(C(O)(C(C)C)C(CN2CCOCC2)c2ccccc2)cc1 (configuration not stated) was read as HCV inh inconclusive, Shiga inhibitor -3, Pf growth 96h -1%, Cycloheximide cs -2, Pf growth 48h 5.2µM* and AMA1 RON2 block -11%.
Screening CC(=O)NN1C(=O)c2ccccc2NC1c1ccc(N(C)C)cc1 (configuration not stated) returned HCV inh 0%, Shiga inhibitor 45, Pf growth 96h inconclusive, Cycloheximide cs 24, Pf growth 48h 23% and AMA1 RON2 block 78%.
`Clc1ccccc1-c1nn2c(-c3ccncc3)nnc2s1` gave HCV inh inconclusive, Shiga inhibitor -7, Pf growth 96h inconclusive, Cycloheximide cs 6, Pf growth 48h 10µM* and AMA1 RON2 block -6%.
CC1CCCC(=NNC(=O)C2COc3ccccc3O2)C1 (configuration not stated) was read as HCV inh inconclusive and AMA1 RON2 block -12%.
Screening CCOC(=O)NN=C1CN(S(=O)(=O)c2ccc(C)cc2)C1 returned HCV inh 3%, Shiga inhibitor -3, Pf growth 96h -17%, Cycloheximide cs -4, Pf growth 48h -2% and AMA1 RON2 block -8%.
`CCn1c(CNc2cccc(C(F)(F)F)c2)n[nH]c1=S` gave HCV inh 2%, Shiga inhibitor -5, Pf growth 96h 34%, Cycloheximide cs -2, Pf growth 48h 5% and AMA1 RON2 block 98%.
`O=C(OC(c1ccccc1)c1nccc2ccccc12)c1cccc([N+](=O)[O-])c1` (configuration not stated) gave HCV inh -12%, Shiga inhibitor 35, Pf growth 96h -52%, Cycloheximide cs 32*, Pf growth 48h 2% and AMA1 RON2 block -15%.
`Cc1cc(C(=O)Nc2ccc(Br)cn2)sc1C` gave HCV inh -2%, Pf growth 96h 392%, Pf growth 48h 221% and AMA1 RON2 block -2%.
`COc1ccccc1N1CCN(CC(=O)Nc2nc(C)c(C(=O)N(C)C)s2)CC1` gave HCV inh 9%, Shiga inhibitor 2, Pf growth 96h 15µM*, Cycloheximide cs -3, Pf growth 48h -27% and AMA1 RON2 block 34%.
For COc1cc(/C=C/C(=O)OCC(=O)c2ccc(OC(F)F)cc2)ccc1O the results were HCV inh 10µM* and AMA1 RON2 block -6%.
`COc1ccc(CC(NC(C)=O)C(=O)NC2CCN(S(=O)(=O)c3ccccc3)CC2)cc1OC` (configuration not stated) gave HCV inh 5%, Shiga inhibitor 16, Pf growth 96h 5.2µM*, Cycloheximide cs -4, Pf growth 48h 1% and AMA1 RON2 block 8%.
`COc1ccccc1NC(=O)c1sc2nc(-c3ccco3)ccc2c1N` gave HCV inh 7%, Shiga inhibitor 70, Cycloheximide cs 20*, Pf growth 48h 13% and AMA1 RON2 block 22%.
O=C(NC1C/C(=N/O)c2cc3c(cc21)OCO3)C(F)(F)F (configuration not stated) was read as HCV inh 3%, Shiga inhibitor -3, Pf growth 96h 9%, Cycloheximide cs -4, Pf growth 48h 0% and AMA1 RON2 block 7%.
`Cc1cccc(C)c1NC(=O)C(c1ccccc1)n1c(=O)c(-c2ccco2)nc2ccccc21` (configuration not stated) gave AMA1 RON2 block 4%.
Screening Cc1nc2ccccc2n1CCCOc1ccccc1 returned HCV inh inconclusive, Shiga inhibitor 47*, Pf growth 96h inconclusive, Cycloheximide cs 21*, Pf growth 48h 250% and AMA1 RON2 block -13%.
`CC(C)N(Cc1ccccc1)S(=O)(=O)c1ccc2c(c1)NC(=O)CO2` gave HCV inh -8%, Shiga inhibitor -1, Pf growth 96h inconclusive, Cycloheximide cs -10, Pf growth 48h -6% and AMA1 RON2 block -1%.
Screening COc1ccc(OC)c(S(=O)(=O)NC(C)c2cnn(-c3ccccn3)c2C)c1 (configuration not stated) returned HCV inh 42%, Shiga inhibitor -25, Pf growth 96h 15µM*, Cycloheximide cs -1, Pf growth 48h 7% and AMA1 RON2 block -2%.
Screening Cc1cc(C)c(OCC(=O)OCC(=O)NCc2ccco2)c(C)c1 returned AMA1 RON2 block -5%.
For O=C(c1ccccc1)N1N=C(c2ccccc2)CC1c1ccccc1[N+](=O)[O-] (configuration not stated) the results were HCV inh 10%, Shiga inhibitor -9, Pf growth 96h 1.7µM*, Cycloheximide cs -2, Pf growth 48h inconclusive and AMA1 RON2 block 5%.
For Cc1ccc(NC(=O)c2cc(-c3cccs3)on2)cc1C the results were HCV inh 2%, Shiga inhibitor 170*, Pf growth 96h inconclusive, Cycloheximide cs 57*, Pf growth 48h 456% and AMA1 RON2 block 2%.
Screening COC1CC(NC(C)=O)C(OC(=O)c2ccccc2)C(CBr)O1 (configuration not stated) returned AMA1 RON2 block 10%.

Source: PubChem (National Center for Advancing Translational Sciences (NCATS))
